From PubChem BioAssay (NCATS)
Where “and” joins values, the source holds several entries; their conditions need not be identical. Equal values may be shown once. Inconclusive results are not listed. A structure can be active in one record and inactive in another. Calls of active or inactive are those of the source. Unless noted, calls come from the whole dose curve; as a rule, active = well fitted inhibition curve with a large enough effect; inconclusive = small, poorly fitted or top-dose-only effect; inactive = no such curve, though single readings can be large or run the other way.

Assay: HTS Assay for Allosteric Antagonists of the Human D2 Dopamine Receptor: Hit Validation in HTRF (AID 624455);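 note: stable D1 dopamine receptor cell line scored for blocking the D1 response; % is set by controls: 0 for no effect and ±100 for the full control effect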
Settings: Cells stably expressing D1 dopamine receptor, inhibition mode; series mostly up to 46.1 µM; activity, negative = inhibition: at the top concentration
In short: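 Validation of hits used D1 receptor stably expressed in cells with HTRF detection of response inhibition; origin screen measured calcium flux following EC80 dopamine in a force-coupled, inducible Hek293 Trex D2 cell line.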

Compound	Potency	activity, negative = inhibition
CC(C)N(CCC(C(N)=O)(c1ccccc1)c1ccccn1)C(C)C (centres undefined)	inactive	–
CC(NC(C)(C)C)C(=O)c1cccc(Cl)c1 (centres undefined)	–	-2.24% (inactive)
CCC1(c2ccc(N)cc2)CCC(=O)NC1=O (centres undefined)	–	-8.55% (inactive)

Assay: qHTS assay for small molecule agonists of the antioxidant response element (ARE) signaling pathway (AID 651741; active = well fitted activation curve with a large enough effect in the signal ratio; the % refers to the signal ratio; note: potency is the fitted concentration of half-maximal effect; for activation: % of control where 0% means no effect)
Settings: HepG2 ARE-bla reporter, beta-lactamase FRET ratio, 16 h; series mostly up to 96 µM; activation: at the top concentration
In short: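 Beta-lactamase reporter expression driven by the antioxidant response element in HepG2 cells was detected by fluorescence with LiveBLAzer B/G FRET substrate (2 h, room temperature) following 16 h compound treatment at 37 C.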

Compound	Potency	activation
CC(=O)N1CCN(c2ccc(OC[C@H]3CO[C@](Cn4ccnc4)(c4ccc(Cl)cc4Cl)O3)cc2)CC1	30.6 µM (active)	–
Nc1nc(N)nc(NC2CC2)n1	–	0.323% (inactive)
CCCCCCCCCCCCCCCC(=O)OC(C)C	54.5 µM (active)	–
CCOC(=O)CC(SP(=S)(OC)OC)C(=O)OCC (centres undefined)	48.6 µM (active)	–
COc1cc(OC)c(OC)cc1C=O	–	-4.98% (inactive)
O=C(O)c1cc(O)c(O)c(O)c1	4.22 µM (active)	–
COP(=S)(OC)Oc1cc(Cl)c(Cl)cc1Cl	24.3 µM (active)	–
[N-]=[N+]=CC(=O)OC[C@H](N)C(=O)O	–	6.71% (inactive)
Oc1ccccc1	inactive and 1000 µM (active)	–
CCC(C)(C)c1ccc(O)cc1	–	4.26% (inactive)
COP(=S)(OC)Oc1ccc(SC)c(C)c1	–	12.9% (inactive)
CC(C)NC(C)C	–	-1.87% (inactive)
O=C1c2ccccc2C(=O)C1C(=O)C(c1ccccc1)c1ccccc1	61.1 µM (active)	–
Nc1ccccc1	–	3.2% (inactive)
CN1C[C@H](C(=O)N[C@]2(C)O[C@@]3(O)[C@@H]4CCCN4C(=O)[C@H](Cc4ccccc4)N3C2=O)C=C2c3cccc4[nH]cc(c34)C[C@H]21	37.6 µM (active)	–

Assay: qHTS assay for small molecule activators of the p53 signaling pathway (AID 651743; active = well fitted activation curve with a large enough effect in the signal ratio, not every such curve was filed as active; the % refers to the signal ratio; note: % of control where 0% means no effect)
Settings: HCT-116 p53RE-bla, beta-lactamase FRET ratio, 16 h; activation: stronger effect = higher value
In short: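 Here HCT-116 cells with an integrated p53-responsive beta-lactamase gene were incubated with compounds (16 hours, 37 C) after a 5-hour plating period; beta-lactamase activity was detected as fluorescence intensity via B/G FRET substrate.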

Compound	activation
Nc1nc(N)nc(NC2CC2)n1	-0.84% (inactive)
O=C1c2ccccc2C(=O)c2ccccc21	3.87% (inactive)
CCOC(=O)CC(SP(=S)(OC)OC)C(=O)OCC (centres undefined)	-1.29% (inactive) and 0.916% (inactive) and -0.523% (inactive)
COc1cc(OC)c(OC)cc1C=O	-3.74% (inactive)
C[C@]1(O)CC[C@H]2[C@@H]3CCC4=CC(=O)CC[C@]4(C)[C@@]3(F)[C@@H](O)C[C@@]21C	-1.51% (inactive)
COP(=S)(OC)Oc1cc(Cl)c(Cl)cc1Cl	-3.16% (inactive)
[N-]=[N+]=CC(=O)OC[C@H](N)C(=O)O	-0.27% (inactive)
Nc1ccccc1C(=O)O	-0.0398% (inactive)
CCC(C)(C)c1ccc(O)cc1	0.115% (inactive) and -4.79% (inactive)
COP(=S)(OC)Oc1ccc(SC)c(C)c1	-1.52% (inactive) and -0.273% (inactive)
CC(C)NC(C)C	-4.28% (inactive)
O=C1c2ccccc2C(=O)C1C(=O)C(c1ccccc1)c1ccccc1	23.1% (inactive)
CC1(C)C(C=C(Cl)Cl)C1C(=O)OC(C#N)c1cccc(Oc2ccccc2)c1 (centres undefined)	-1.45% (inactive)
C[C@]12CCC(=O)C=C1CC[C@@H]1[C@@H]2CC[C@@]2(C)[C@H]1CC[C@]2(C)O	5.56% (inactive)
Nc1ccccc1	1.3% (inactive)
CN1C[C@H](C(=O)N[C@]2(C)O[C@@]3(O)[C@@H]4CCCN4C(=O)[C@H](Cc4ccccc4)N3C2=O)C=C2c3cccc4[nH]cc(c34)C[C@H]21	-2.39% (inactive) and -2.48% (inactive)
